The structures appear in SMILES notation. The whole screen tested about 69,000 compounds, of which about 8,600 (12%) showed an effect of 50% or more. The full list was thinned out, with strong results kept by preference.

The values below come from ChEMBL document CHEMBL4513216, “Probing the Open Global Health Chemical Diversity Library for Multistage-Active Starting Points for Next-Generation Antimalarials” (ACS Infect Dis, 2020).

The test system of this experiment is Plasmodium berghei. Put plainly: Screen against P. berghei liver stage (PbLuc), transformed with Luciferase, at 10uM. To be noted: tested at 10 uM. Format: functional, HepG2.
As to `Cc1cc(Cl)ccc1NCc1ccc(C(=O)N(C)C)[nH]1`, the INHIBITION is 3.03%.

In the case of `CC(CNC(=O)c1c[nH]nn1)Oc1ccc(Cl)cc1` (stereo not drawn), the INHIBITION is 51.6%. The figure for `CCCc1noc(C2CCN(C(=O)CCn3nc(C)cc3C)CC2)n1` is 36.6%.

In the case of `Cc1cc(C(=O)N(C)Cc2cccs2)nc(N2CCCCC2)n1`, the INHIBITION stood at 52.4%. The figure for `CC(C)CNC(=O)[C@H]1C[C@H]2CN(C(=O)NCCc3ccccc3)C[C@@H]1O2` is 20.5%; for `CCc1nc(C2CCCN2CCCc2nc3ccccc3o2)no1` (stereo not drawn) it is 62.6%; for `CC(C)(C)Cc1noc2ncc(C(=O)N3CCC3)cc12` it is 29%.

`CC(C)C(=O)N1CC[C@H]2N(C)CC[C@@]2(C(=O)Nc2cccnc2)CC1`: the INHIBITION is -22.2%. The figure for `CCNC(=O)NC(=O)CN1CCC(c2cccc(F)c2)C1` (stereo not drawn) is 15.8%. The figure for `Nc1cc2c(nn1)CCN(C(=O)c1cccc3c1OCCO3)C2` is 44.2%; for `Cc1nc2n(n1)CC(NCC(=O)Nc1cc(C)on1)CC2` (stereo not drawn) it is 7.08%. The figure for `Cc1ccsc1C1CC(=O)Nc2c1cnn2C(C)C` (stereo not drawn) is 11.9%. As to `c1ccc2c(Cc3nnc([C@H]4CCN(C5CCCCC5)C4)o3)c[nH]c2c1`, the INHIBITION is 8.67%. With `CCS(=O)(=O)NC[C@]12COC[C@H]1CN(Cc1ccsc1)C2`, the INHIBITION is 53.9%.

In the case of `O=C(NCCC(=O)N1CCCc2ccccc21)c1ccc(F)cc1F`, the INHIBITION is on record as 11.6%. Consider `CCCn1nnnc1CN(CC)CC1COc2ccccc2O1` (stereo not drawn), for which the INHIBITION is listed as 45.9%. The figure for `CN(CCCOc1ccccc1Cl)C(=O)CN1CCCCCC1=O` is 21.2%.

For `O=C(c1ncccc1O)N1CCN(Cc2ccco2)C(CCO)C1` (stereo not drawn), the INHIBITION stood at 17%. The figure for `COCc1ccccc1NC(=O)c1ccoc1` is -80.7%; for `Cc1nc(CN2CCN(C)C(=O)C23CCN(C(C)C)CC3)cs1` it is 32.5%; for `CN(Cc1ncc(-c2ccccc2)o1)CC1CCCN1c1cccnn1` (stereo not drawn) it is 37%. For `Cc1ccc(N2CCN(C3CCc4ccccc4C3)CC2)nn1` (stereo not drawn), the INHIBITION is listed as 53.9%.

Regarding `CC[C@@H]1N(Cc2ccoc2)CCC[C@]12CCC(=O)N2CCOC`, the INHIBITION turned out to be -11.2%.

With `CCN1CCN(C(=O)CCn2cccc2)CC1`, the INHIBITION is given as 2.69%.

Take `CC(NCc1cnc(C2CCC2)s1)c1cccc(-n2ccnc2)c1` (stereo not drawn): the INHIBITION was 29.7%. Regarding `CCc1nc(C)ncc1C(=O)N1CCN(CC)c2ccccc21`, the INHIBITION was 47.7%. The figure for `CN(C)CCN1CCCC12CCN(C(=O)c1ccco1)CC2` is -20.8%. Turning to `COc1ccccc1N1CCN(Cc2ncc(C)c(OC)c2C)CC1=O`, the INHIBITION is on record as 37.4%. The figure for `Cc1nc(CN2CCC3(CC2)NC(=O)CC3c2ccccc2)cs1` (stereo not drawn) is 34.1%; for `CCN(CC)C1CCN(c2ncnc3c2CCN(C(=O)C2CC2)C3)C1` (stereo not drawn) it is 64.5%. In the case of `COC(=O)[C@H](CCSC)NC(=O)Cn1ccc2c(Cl)cccc21`, the INHIBITION was determined as 25%. As to `CC(C)CN1CC(c2nc(-c3ccc(F)cc3)c[nH]2)CC1=O` (stereo not drawn), the INHIBITION stood at 27.5%. The figure for `O=C(NCCc1nncn1C1CC1)C1SCCc2ccccc21` (stereo not drawn) is -4.13%; for `CCc1cccc(OCCCN(C)C(=O)CN2CCNC2=O)c1` it is 17%; for `COc1cc2cc(C(=O)O)n(C)c2c(OC)c1OC` it is -9.48%. As to `COCC1c2c(cnn2C)CCN1Cc1ccc(F)cc1` (stereo not drawn), the INHIBITION is reported as 21.6%. Regarding `Cc1ccc(S(N)(=O)=O)cc1C(=O)NC1CCCN(C)C1` (stereo not drawn), the INHIBITION is recorded as 3.46%. The figure for `Cc1cnc(C(=O)NCc2cccnc2OC(C)C)cn1` is 33.7%. In the case of `CCNc1nc(-c2cccnc2)c(-c2ccnc(N3CCOCC3)n2)s1`, the INHIBITION was 39.7%. Consider `COc1ccc(N2CCC(NC(=O)c3ccc(C#N)cc3)CC2)cc1`, for which the INHIBITION was determined as 41.8%. The figure for `CCc1ccc(-c2c(C)c(-c3cnn(C)c3)nc(N)c2C#N)o1` is -7.7%. The figure for `CN(C)c1ccc(CNC(=O)NCCc2cn3ccccc3n2)cn1` is -10.6%; for `Cc1csc([C@H]2C[C@@H]3CCN(Cc4cc(C)on4)C[C@H]3O2)n1` it is 64.7%; for `CC(C)c1nccn1C1CCCN(C(=O)CCc2cnn(C)c2)C1` (stereo not drawn) it is 33.3%. `OC1(CN2CCC(Oc3cccc(C(F)(F)F)c3)CC2)CCNC1` (stereo not drawn): the INHIBITION worked out at 87.7%.

Turning to `Cc1n[nH]c(C2CN(C(=O)CCCn3cccn3)CCO2)n1` (stereo not drawn), the INHIBITION was -22.1%. Turning to `NCCC(=O)N1CCC2(CC1)CN(C(=O)Cc1ccc(Cl)cc1)CCO2`, the INHIBITION was found to be 64.8%. With `Cc1nc(NC(=O)C(C)N(C)Cc2ccc3c(c2)OCO3)sc1C` (stereo not drawn), the INHIBITION is 46.3%. Take `CC(C)C(C)(C#N)NC(=O)CN1CCC(c2ccnn2CCO)CC1` (stereo not drawn): the INHIBITION is recorded as -1.14%.

For `Cc1nn(C)c(=O)c2nn(-c3ccc(Cl)cc3)c(C)c12`, the INHIBITION was 28.5%. Regarding `CCc1nc2c(NCC3COc4cc(OC)ccc4C3)ncnc2o1` (stereo not drawn), the INHIBITION came out at 67.7%. The figure for `CNC(=O)CN1CCC2(CC1)C[C@@H](O)[C@H](c1ccccc1)NC2=O` is 44.8%; for `COc1ccc(CN(C)C2CCN(S(C)(=O)=O)CC2)c2cccnc12` it is 30.5%.
